The campaign covered roughly 360,000 compounds. About 3,100 (0.86%) were called active.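 Rule for the calls: active = inhibition or corrected inhibition above about 18%, plus a signal ratio from 0.5 to 1.5 (limit read from the data, passing the limit was not always enough); inactive = the rest.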 Shown is part of a subset that was picked to be rich in actives.
Target: Neuropilin-1 (Homo sapiens) (UniProt O14786)
Assay: NRP-1/CendR peptide interaction modulators – biochemical, fluorescence polarization, uHTS, primary screen (AID 602438)
Conditions: FAM-RPARPAR peptide binding to NRP-1, fluorescence polarization; at 25 µM; hits give high values

Chain of Neuropilin-1 (Homo sapiens) (O14786 whole entry, looked up): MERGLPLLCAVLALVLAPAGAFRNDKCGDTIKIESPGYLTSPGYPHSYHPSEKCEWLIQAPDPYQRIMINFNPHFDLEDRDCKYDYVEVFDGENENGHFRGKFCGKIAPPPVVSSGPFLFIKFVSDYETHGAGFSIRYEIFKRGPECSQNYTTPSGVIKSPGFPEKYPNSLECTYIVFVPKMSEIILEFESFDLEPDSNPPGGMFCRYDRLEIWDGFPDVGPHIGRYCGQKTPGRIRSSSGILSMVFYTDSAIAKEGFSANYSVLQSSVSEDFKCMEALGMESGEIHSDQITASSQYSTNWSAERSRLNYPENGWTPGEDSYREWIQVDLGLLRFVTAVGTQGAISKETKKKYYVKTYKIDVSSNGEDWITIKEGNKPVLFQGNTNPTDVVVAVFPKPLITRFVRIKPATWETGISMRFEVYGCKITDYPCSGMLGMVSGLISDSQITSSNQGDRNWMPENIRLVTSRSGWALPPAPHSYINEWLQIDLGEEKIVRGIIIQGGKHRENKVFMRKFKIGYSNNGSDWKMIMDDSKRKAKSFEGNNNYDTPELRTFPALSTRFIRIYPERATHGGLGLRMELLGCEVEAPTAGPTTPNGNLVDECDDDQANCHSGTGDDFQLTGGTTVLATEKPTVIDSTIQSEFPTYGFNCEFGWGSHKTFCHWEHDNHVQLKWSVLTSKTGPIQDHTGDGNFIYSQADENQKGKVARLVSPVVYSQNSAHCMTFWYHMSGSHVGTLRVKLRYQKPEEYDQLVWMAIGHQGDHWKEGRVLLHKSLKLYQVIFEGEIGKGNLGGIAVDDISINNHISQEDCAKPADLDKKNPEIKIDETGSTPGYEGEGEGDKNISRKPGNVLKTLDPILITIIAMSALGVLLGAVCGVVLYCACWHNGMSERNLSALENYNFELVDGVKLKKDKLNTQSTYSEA

Compound	inhibition
CC(C)c1ccc(OCC(=O)N2CCCN(C)CC2)cc1	28.1% (active)
COC(=O)C1=C(c2ccccc2)C[C@@H]2CC[C@H]1N2C(=O)N1CCCCC1	32.5% (active)
CN(C)P(=S)(Nc1ccccc1)C(Cl)(Cl)Cl (stereo not given)	7.8% (inactive)
COC(=O)C1=C(c2ccc3ccccc3c2)C[C@@H]2CC[C@H]1N2C(=O)NCCO	-3.3% (inactive)
CCCCCCN=C(CC)c1c(O)n(CCCC)c(=O)[nH]c1=O	-5.7% (inactive)
COC(=O)[C@@H]1C(OC(=O)c2ccccc2)CC2CCC1N2C (stereo not given in full)	-1.6% (inactive)
CC(C)c1ccc(OCC(=O)N2CCN(C)CC2)c(Br)c1	13.4% (inactive)
Cc1ccc(OC(=O)N(C)C[C@@H]2OCc3cnnn3CCCC(=O)N([C@H](C)CO)C[C@@H]2C)cc1	9.5% (inactive)
COC(=O)C1=C(c2ccc(C(C)=O)cc2)C[C@@H]2CC[C@H]1N2C(=O)NCCNC(C)=O	34.8% (active)
COC(=O)C1=C(c2cc3ccccc3s2)C[C@@H]2CC[C@H]1N2C(=O)NCCO	-10.5% (inactive)
COC(=O)C1=C(c2cccc(OCc3ccccc3)c2)C[C@@H]2CC[C@H]1N2C(=O)NNCc1ccccc1	8.8% (inactive)
Cc1ccc(Cn2nnnc2CN2CCC(n3nnc4ccccc43)CC2)cc1	25.7% (active)
Cc1ccc(S(=O)(=O)N(C)c2ccc(C(=O)NCC3(N(C)C)CCCCC3)cc2)cc1	-2% (inactive)
CC(=O)c1c(O)n(C2CCCCCC2)c(=O)[nH]c1=O	-12.9% (inactive)
COC(=O)C1=C(c2ccccc2)C[C@@H]2CC[C@H]1N2C(=O)NCc1ccco1	-16.6% (inactive)
CCCCCn1c(=O)c(C(=O)Nc2c(C)n(C)n(-c3ccccc3)c2=O)c(O)c2ccccc21	3.5% (inactive)
CCC(=NCCc1ccccc1)c1c(O)n(C2CCCCC2)c(=O)[nH]c1=O	24% (active)
CCOC(=O)[C@]12Cc3ccccc3[C@H]1N(C1CCCCC1)C(=O)c1cc(OC)ccc12	2.7% (inactive)
CCC(C)(O)C(=O)OC1C(=O)OC2CC3C(C)=CC(=O)C(O)C3(C)C3C4(O)OCC23C1C(C)C4O (stereo not given)	9.9% (inactive)
CN1CCN(C(=O)COc2ccc(C(C)(C)C)cc2Br)CC1	10% (inactive)
COc1ccccc1C1=NCc2nnc(CSC)n2-c2ccc(Cl)cc21	10.2% (inactive)
NCCc1c[nH]c2ccc(O)cc12	10.4% (inactive)
O=c1[nH]c2ccccc2n1C1CCN(C(c2ccccc2)c2nnnn2Cc2ccccc2)CC1 (stereo not given)	11.2% (inactive)
O=c1[nH]c2ccccc2n1C1CCN(C(c2ccnc3ccccc23)c2nnnn2Cc2ccccc2)CC1 (stereo not given)	6.4% (inactive)
CCN1c2nc3c(C)cccn3c(=O)c2CC2(C(=O)N(C)C(=O)N(C)C2=O)C1C (stereo not given)	10.7% (inactive)

— PubChem BioAssay AID602438 (Sanford-Burnham Center for Chemical Genomics, 2012)
